# Data as given in paper PMC4552634, “A New Set of Chemical Starting Points with Plasmodium falciparum Transmission-Blocking Potential for Antimalarial Drug Discovery” (PLoS ONE, 2015).
# Hit rate of the full screen: of about 13,000 compounds, about 3,200 (25%) showed an effect of 50% or more. Some of the results follow.
# Tested on: P. falciparum stage V gametocytes
# Parameters: BacTiter-Glo ATP luminescence viability of purified stage V gametocytes in 384-well plates, per cent inhibition versus DMSO
# Details: 48 h, 5 µM; inhibitor
row,SMILES,% Inhibition [%]
1,COc1cccc(CC(=O)N2CCC(n3c(C)nc4ccc(C)cc43)CC2)c1 [TCMDC-124791],93.69
2,O=C(Nc1cccc(-c2nc3ccccc3[nH]2)c1)c1ccc(-c2cccc([N+](=O)[O-])c2)o1 [TCMDC-125228],18.9
3,CCCCc1nc2nc(N)nc(N)c2cc1CCC [TCMDC-137499],32.62
4,COc1cc2nc(NCCCN3CCCCC3)nc(NCc3ccccc3)c2cc1OC [TCMDC-132012],112.9
5,CC1CN(Cc2ccc(-c3cccc(-c4nc5ccc(F)cc5[nH]4)c3)cc2)CC(C)O1 (stereo not shown) [TCMDC-133813],-17.46
6,COc1ccc(-c2csc3nc(C)nc(Cl)c23)cc1OC [TCMDC-125523],-37.7
7,CN(C)c1ccc(C=C2SC(=O)NC2=Nc2ccccc2)cc1 [TCMDC-123738],34.75
8,Fc1cccc(COc2ccc(Nc3ncnc4cc(/C=C/[C@@H]5CCCN5)sc34)cc2Cl)c1 [TCMDC-134401],10.77
9,CC(C)CCN=C(N)c1ccc(OCCCCCOc2ccc(C(N)=NCCC(C)C)cc2)cc1 [TCMDC-137618],62.8
10,COc1ccc(CCN(C)CCCOc2ccc(NC(=O)c3cccc4c(=O)c5ccccc5[nH]c34)cc2)cc1OC [TCMDC-132116],43.65
11,COc1cc(F)c2ncc(Cl)c(CCN3CCC(NCc4ccc5c(c4)NC(=O)CO5)CC3)c2c1 [TCMDC-135623],24.82
12,COc1cc(C)nc2ccc(NC(=O)COCC(=O)Nc3ccc4nc(C)cc(OC)c4c3)cc12 [TCMDC-139461],62.71
13,Cc1ccc(C2CCN(CCCCNC(=O)c3ccc(NC(=O)c4ccc(Cl)cc4)cc3)CC2)c(OCC(F)(F)F)c1 [TCMDC-138572],-14.71
14,FC(F)(F)c1cc(Nc2ncnc3ccc(Br)cc23)ccc1OCc1ccccc1 [TCMDC-131923],9.607
15,O=C(NCCN1CCCC1)c1cccc(-c2ccc(-c3nc4ccccc4[nH]3)s2)c1 [TCMDC-132319],-6.335
16,CN(C)CCCOc1cccc(NC(=O)Nc2ccc(-c3ccccc3)cc2)c1 [TCMDC-139539],-65.39
17,CN(c1ccccc1C(=O)Nc1cc(Cl)ccc1Oc1ccccc1)S(=O)(=O)c1ccccc1 [TCMDC-124364],33.71
18,Cc1ncc(CN2CCC(C(=O)Nc3ccc(-c4nc5ccccc5o4)cc3)CC2)s1 [TCMDC-124675],0.01985
19,O=C(Nc1ccc(Oc2ccccc2)cc1)NC1CCC(CN2CCC(c3c[nH]c4ccccc34)CC2)CC1 (stereo not shown) [TCMDC-140186],102.3
20,COc1cccc(NC(=O)c2nc(N3CCN(c4ccncc4)CC3)ccc2Cl)c1 [TCMDC-135104],27.68
